Experiment [1] can be described thus: qHTS assay to identify small molecule agonists of the RXR signaling pathway - cell viability counter screen (AID 1159529).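 Note: HEK 293T cells carrying an RXR-alpha UAS beta-lactamase reporter; nearly all actives have a fitted effect of over 50% in size.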 In short, it runs like this: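 In this parallel viability measure, GeneBLAzer RXR-alpha HEK 293T cells (2% charcoal-stripped FBS) were given a 5 hr preincubation, treated with compounds 16 hr at 37 C, and read by CellTiter-Glo luminescence.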
In general terms: In qHTS, concentration-response curves come from the screen itself.

The nature of experiment [2]: qHTS assay to identify small molecule antagonists of the retinoid acid receptor (RAR) signaling pathway - cell viability counter screen (AID 1159551). Note: nearly all actives have a fitted effect of over 35% in size. The method, boiled down: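 Luminescent ATP quantitation (CellTiter-Glo) gave cell viability in C3RL4 cells exposed to test chemicals for 6 h at 37 C alongside 1 uM final retinol.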
Experiment [3] can be described thus: qHTS assay to identify small molecule antagonists of the estrogen related receptor (ERR) signaling pathway from Tox21 library - cell viability counter screen (AID 1224834). Note: nearly all actives have a fitted effect of over 30% in size. The method, boiled down: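 Fluorescence from CellTiter-Fluor gives the viability read-out, taken 30 min after reagent addition. Before that, ERR cells seeded 6 h earlier were incubated with compounds for 17.5 h at 37 C.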

Experiment [4] concerns the target Luciferin 4-monooxygenase (Photinus pyralis) (UniProt P08659). Kind of experiment: qHTS assay to identify small molecule inhibitors of firefly luciferase (AID 1224835). Note: nearly all actives have a fitted effect of over 25% in size. In short, it runs like this:
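Quantitative HTS format; KM concentrations of both substrates. Purified P. pyralis FLuc activity quantified from luminescence images.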

A short description of experiment [5]: qHTS assay to identify small molecule agonists of the constitutive androstane receptor (CAR) signaling pathway - cell viability counter screen (AID 1224836). Note: nearly all actives have a fitted effect of over 45% in size. Note: potency is the fitted concentration of half-maximal effect. The method, boiled down: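 Using CellTiter-Fluor, viability of HepG2 cells harbouring hCAR and CYP2B6-2.2kb was measured following 23 h incubation with a 15-concentration compound series plus PK11195 (0.75 uM final).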

The nature of experiment [6]: qHTS assay to identify small molecule antagonists of the estrogen related receptor signaling pathway with the pleiotropic PPARgamma coactivator (PGC) from Tox21 10K library - cell viability counter screen (AID 1224840; active = well fitted cell-killing curve with a large enough effect in the repeat runs, not every such curve was filed as active; note: nearly all actives have a fitted effect of over 40% in size; note: potency is the fitted concentration of half-maximal effect). The method, boiled down:
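PGC/ERR cells, 2,000/well; 6 h pre-incubation 37 C/5% CO2; cpd in DMSO via pin tool; 17.5 h 37 C; CellTiter-Fluor, 30 min; fluorescence.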

Experiment [7] can be described thus: qHTS assay to identify small molecule antagonists of the constitutive androstane receptor (CAR) signaling pathway - cell viability counter screen (AID 1224837). Note: nearly all actives have a fitted effect of over 45% in size. Note: potency is the fitted concentration of half-maximal effect. In short, it runs like this:
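HepG2-CYP2B6-hCAR cells, 2500/well, 4 hr pre-incubation; compound titration, 15 conc.; CITCO 50 nM final; 23 hr, 37 C/5% CO2; CellTiter-Fluor, fluorescence intensity.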

Experiment [8] has as its target Thyrotropin receptor (Homo sapiens) (UniProt P16473). Description: qHTS assay to identify small molecule agonists of the thyroid stimulating hormone receptor (TSHR) signaling pathway (AID 1224843; calls by dose curve; note: nearly all actives have a fitted effect of over 45% in size). The method, boiled down:
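TSHR-expressing HEK293 cells (800 per well) were exposed to compounds for 30 min at room temperature. cAMP was then detected by HTRF competition with cAMP-d2 and anti-cAMP cryptate, read after 1 h at room temperature. Fifteen concentrations, triplicate.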

Experiment [9] can be described thus: qHTS assay to identify small molecule antagonists of the retinoic acid receptor (RAR) signaling pathway (AID 1159552; note: nearly all actives have a fitted effect of over 50% in size). In short, it runs like this: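 C3RL4 RARE-luc cells, overnight plating; retinol 1 uM final added right after compound; 6 hr 37 C; luciferase read at 30 min RT.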
Experiment [10] in a line: qHTS assay to identify small molecule agonists of the retinoic acid receptor (RAR) signaling pathway (AID 1159553). The note with it: C3RL4 RARE luciferase reporter, agonist, 6 h; activation: at 73.3 µM (top of the series) unless noted. In short, it runs like this:
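Luminescence from a RARE-driven luciferase reporter in C3RL4 cells served as the read-out, measured after 30 min with detection reagent at room temperature. Compounds in DMSO were applied for 6 hr at 37 C following overnight seeding.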

Experiment [11] addresses Nuclear receptor subfamily 1 group I member 3 (Homo sapiens) (UniProt Q14994). Kind of experiment: qHTS assay to identify small molecule antagonists of the constitutive androstane receptor (CAR) signaling pathway (AID 1224838).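 Note: HepG2 cells stably expressing hCAR with CYP2B6 luciferase reporter stimulated by CITCO; nearly all actives have a fitted effect of over 40% in size.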 Note: potency is the fitted concentration of half-maximal effect. The method, boiled down:
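HepG2-CYP2B6-hCAR cells; 4 h pre-incubation; cpd (15 conc) + CITCO 50 nM final; 24 h, 37 C/5% CO2; ONE-Glo, luminescence.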

Experiment [12] has the same target. Kind of experiment: qHTS assay to identify small molecule agonists of the constitutive androstane receptor (CAR) signaling pathway (AID 1224839).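 Note: HepG2 cells stably carrying human CAR and a CYP2B6 luciferase reporter; nearly all actives have a fitted effect of over 15% in size.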 In short, it runs like this:
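Double-stable HepG2 cells (hCAR, CYP2B6-2.2kb) seeded 4 h before compound addition. Exposure 24 h with 0.75 uM PK11195 final. Luciferase detected by ONE-Glo.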

Experiment [13] can be described thus: qHTS assay to identify small molecule antagonists of the estrogen related receptor signaling pathway with the pleiotropic PPARgamma coactivator (PGC) from Tox21 10K library (AID 1224841; call rule not given here; note: actives are mostly falling curves and most rising ones were filed inactive; nearly all actives have a fitted effect of over 50% in size; note: potency is the fitted concentration of half-maximal effect). The method, boiled down: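 PGC/ERR cell line, 2,000 cells/well; 6 h pre-incubation 37 C/5% CO2; compounds (DMSO) pinned in; 18 h, 37 C; One-Glo, 30 min RT; luminescence.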

Experiment [14] can be described thus: qHTS assay to identify small molecule agonists of the estrogen related receptor signaling pathway with the pleiotropic PPARgamma coactivator (PGC) from Tox21 10K library (AID 1224842). Note: nearly all actives have a fitted effect of over 15% in size. In short, it runs like this: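 PGC/ERR reporter cells (NTP line) were seeded 2,000 per well, rested 6 h at 37 C/5% CO2, then pin-dosed with compounds in DMSO for 18 h at 37 C; luciferase read by One-Glo luminescence after 30 min at room temperature.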

Experiment [15] in a line: qHTS assay to identify small molecule antagonists of the estrogen related receptor (ERR) signaling pathway - cell viability counter screen (AID 1224818).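 Note: viability measured after 17.5 h of compound exposure.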 In short, it runs like this:
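Multiplexed counter screen to separate cytotoxic compounds from true ERR modulators. ERR cells received DMSO-dissolved compounds after a 6 h pre-incubation, were exposed 17.5 h at 37 C, then assayed with CellTiter-Fluor fluorescence.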

The nature of experiment [16]: qHTS assay to identify small molecule antagonists of the estrogen related receptor signaling pathway with the pleiotropic PPARgamma coactivator (PGC) cell viability counter screen (AID 1224822). In short, it runs like this:
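Cells: PGC/ERR, 2,000/well, 1536-well format. Pre-incubation 6 h, 37 C/5% CO2. Compound exposure 17.5 h, 37 C. Detection: CellTiter-Fluor, 30 min, fluorescence.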

Values joined by “and” are separate entries in the source; they are usually repeats but may differ in a detail not shown here. Identical values can stand only once. Results filed as inconclusive are left out. The source holds several records for some structures; these can differ, active in one and inactive in another. Values without a mark were called inactive. Active and inactive are the calls of the source. Unless noted, calls come from the whole dose curve; as a rule, active = well fitted curve in the direction sought with a large enough effect in the repeat runs; inconclusive = weak or mixed curves; inactive = no such curve, though single readings can be large; an effect the other way counts as inactive or inconclusive.

The values that follow come from PubChem BioAssay (Tox21).
% is set by controls: 0 for no effect and ±100 for the full control effect.

Luciferin 4-monooxygenase (Photinus pyralis), sequence (P08659 whole entry, looked up): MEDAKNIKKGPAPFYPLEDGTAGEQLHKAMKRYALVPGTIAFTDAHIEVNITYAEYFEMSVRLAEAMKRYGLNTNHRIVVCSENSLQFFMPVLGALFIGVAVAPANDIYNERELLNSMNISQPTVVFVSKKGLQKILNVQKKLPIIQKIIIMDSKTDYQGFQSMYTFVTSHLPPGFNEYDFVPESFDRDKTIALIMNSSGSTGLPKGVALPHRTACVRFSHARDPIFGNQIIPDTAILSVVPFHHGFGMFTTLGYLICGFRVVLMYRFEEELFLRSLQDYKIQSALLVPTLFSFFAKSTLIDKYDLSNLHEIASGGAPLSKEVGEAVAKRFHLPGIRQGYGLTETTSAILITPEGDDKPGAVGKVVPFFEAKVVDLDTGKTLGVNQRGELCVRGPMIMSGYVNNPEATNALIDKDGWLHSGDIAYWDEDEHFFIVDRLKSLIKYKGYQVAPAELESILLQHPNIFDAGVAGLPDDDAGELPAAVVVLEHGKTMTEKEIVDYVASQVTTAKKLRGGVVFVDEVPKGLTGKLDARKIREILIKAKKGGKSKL
Nuclear receptor subfamily 1 group I member 3 (Homo sapiens), sequence (Q14994 whole entry, looked up): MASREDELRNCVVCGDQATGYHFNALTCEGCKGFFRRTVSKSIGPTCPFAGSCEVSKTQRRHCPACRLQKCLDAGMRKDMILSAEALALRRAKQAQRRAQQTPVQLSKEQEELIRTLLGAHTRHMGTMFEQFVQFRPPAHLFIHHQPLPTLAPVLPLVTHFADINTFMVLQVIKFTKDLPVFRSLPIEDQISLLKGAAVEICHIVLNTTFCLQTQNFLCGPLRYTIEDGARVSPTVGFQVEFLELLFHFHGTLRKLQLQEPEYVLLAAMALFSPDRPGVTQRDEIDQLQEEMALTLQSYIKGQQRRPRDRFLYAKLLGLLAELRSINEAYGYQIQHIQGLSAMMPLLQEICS
Thyrotropin receptor (Homo sapiens), sequence (P16473 whole entry, looked up): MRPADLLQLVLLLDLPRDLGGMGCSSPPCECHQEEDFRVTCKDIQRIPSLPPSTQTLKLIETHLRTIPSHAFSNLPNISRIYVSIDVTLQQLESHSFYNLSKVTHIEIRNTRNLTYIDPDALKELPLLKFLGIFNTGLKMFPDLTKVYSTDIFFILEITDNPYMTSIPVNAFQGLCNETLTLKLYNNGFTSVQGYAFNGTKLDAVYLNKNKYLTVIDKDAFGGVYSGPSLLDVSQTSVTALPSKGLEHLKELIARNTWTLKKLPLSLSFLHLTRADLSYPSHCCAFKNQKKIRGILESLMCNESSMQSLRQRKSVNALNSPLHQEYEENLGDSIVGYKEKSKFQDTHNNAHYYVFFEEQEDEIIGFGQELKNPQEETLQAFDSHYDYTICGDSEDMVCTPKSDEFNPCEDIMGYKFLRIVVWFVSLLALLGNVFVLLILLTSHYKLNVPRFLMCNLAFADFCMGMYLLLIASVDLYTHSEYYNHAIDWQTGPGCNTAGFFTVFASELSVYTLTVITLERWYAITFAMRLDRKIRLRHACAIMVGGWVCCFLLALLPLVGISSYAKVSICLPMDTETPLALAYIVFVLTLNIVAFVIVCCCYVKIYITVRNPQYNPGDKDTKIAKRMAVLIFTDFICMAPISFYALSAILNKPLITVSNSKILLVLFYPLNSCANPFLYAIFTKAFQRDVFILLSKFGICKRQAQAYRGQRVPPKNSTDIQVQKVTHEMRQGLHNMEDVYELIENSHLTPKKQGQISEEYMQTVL

As to `CCC(=O)O[C@H]1[C@H](O[C@@H]2[C@@H](C)[C@H](O[C@H]3C[C@@](C)(OC)[C@@H](O)[C@H](C)O3)[C@@H](C)C(=O)O[C@H](CC)[C@@](C)(O)[C@H](O)[C@@H](C)C(=O)[C@H](C)C[C@@]2(C)O)O[C@H](C)C[C@@H]1N(C)C`, the Potency result in experiment [1], in [2], in experiment [3], in [4], in experiment [5] and in [6] was “inactive” each time.

On to `CC(C)[C@@H]1CC[C@@H](C)CC1=O`, for which the Potency result in experiment [1], in [2], in experiment [3], in experiment [4], in experiment [5] and in [7] was “inactive” in each case. Further, the Potency entry in [6] and in [8] was “inactive” throughout.

For `O=[Se](O)O`, the Potency entry in experiment [2], in experiment [9], in experiment [10], in experiment [4] and in experiment [12] was “inactive” each time. For the same molecule, the Potency in [5] was 43.3 µM (active); in experiment [7] it was 48.6 µM (active); in [11] it was 61.2 µM (active) and 3.3 µM (active); in experiment [6], 30.7 µM (active). The viability change, negative = cytotoxic in experiment [6] was -29.3% [at 19 µM].

For the molecule `CC(=O)O[C@]1(C(C)=O)CC[C@H]2[C@@H]3C=C(C)C4=CC(=O)CC[C@]4(C)[C@H]3CC[C@@]21C`, the Potency entry in [1], in [2], in [4], in experiment [5], in [7] and in experiment [6] was “inactive” each time. Further, the Potency result in experiment [14] was “inactive”. For the same molecule, in experiment [13], the Potency is 24.3 µM (active).

For the molecule `CC1(C)C(C=C(Cl)Cl)C1C(=O)OCc1cccc(Oc2ccccc2)c1` (stereo unspecified), the Potency entry in [1], in experiment [2], in experiment [3], in experiment [4], in [5] and in experiment [11] was “inactive” in each case. The Potency result in [6] was “inactive”.

`CCCCCCC(C)O` (stereo unspecified): the Potency result in experiment [1], in [2], in [3], in experiment [4], in [5] and in experiment [7] was “inactive” in each case. The Potency entry in [6] is “inactive”.

Take `CN(Cc1cnc2nc(N)nc(N)c2n1)c1ccc(C(=O)N[C@@H](CCC(=O)O)C(=O)O)cc1`: the Potency entry in [2], in experiment [9], in experiment [10], in [4], in experiment [5] and in [7] was “inactive” throughout. Further, the Potency entry in [6] was “inactive”. The result in experiment [15] and in experiment [16] was inactive. Besides, the Potency in experiment [11] is 48.6 nM (active) and 75 nM (active).

With `COC(=O)C(C)Oc1ccc(Oc2ncc(C(F)(F)F)cc2Cl)cc1` (stereo unspecified), the Potency entry in [1], in experiment [2], in experiment [3], in experiment [4], in [5] and in [11] was “inactive” in each case. Further, the Potency result in experiment [6] and in [14] was “inactive” each time. Moreover, in experiment [13], the Potency is 78 µM (active).

For the molecule `NCCOCCO`, the Potency result in [1], in experiment [2], in experiment [3], in experiment [4], in [5] and in experiment [6] was “inactive” throughout. In addition, the Potency result in experiment [13] and in experiment [14] was “inactive” in each case.

With `c1ccc2ncccc2c1`, the Potency result in experiment [1], in [2], in [4], in [5], in experiment [7] and in experiment [11] was “inactive” each time. In addition, the Potency result in experiment [6] and in experiment [8] was “inactive” in each case.

Turning to `NCCN`, the Potency entry in experiment [1], in experiment [2], in experiment [3], in experiment [4], in experiment [5] and in experiment [6] was “inactive” each time. The Potency entry in experiment [8] was “inactive”.

With `CN(C)C`, the Potency entry in experiment [1], in experiment [2], in [3], in experiment [4], in experiment [5] and in experiment [7] was “inactive” throughout. Further, the Potency entry in experiment [11] and in [6] was “inactive” throughout.
